This is an account of results in PubChem BioAssay (NCI).

About 83,000 compounds went through this panel and 20% of them were active in at least one assay; those are over-represented in the sample as a whole.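 48-hour exposure, single concentration, 96-well plates; percent growth endpoint where 0 means no net growth. Active: below 10.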 Unmarked numbers belong to inactive results. The source made the active and inactive calls.

Some test systems named below: EKVX NSCLC; SN12C renal; UO-31 renal; TK-10 renal; ACHN renal; CAKI-1 renal; A498 renal; MOLT-4 leukemia; SR leukemia; CCRF-CEM leukemia.
Common to all, as to experiment: NCI-60 one-dose screen, 48 h (100 = growth as untreated, 0 = no growth, -100 = all killed)
Settings in all cases: 10 µM unless noted

On to `Cc1ccc(C(O)C2=CC(=O)c3ccccc3C2=O)cc1` (stereo not given), for which the growth in the test with EKVX NSCLC was 91.2%; with SN12C renal, 94.9%; in the test with UO-31 renal, 73.2%; in the test with TK-10 renal it was 118%; with ACHN renal it was 86.7%; with CAKI-1 renal, 100%. Also, the growth is 95.9% with A498 renal, 94.7% with MOLT-4 leukemia and 90% with SR leukemia.
For the compound `O=C(CCc1nnc2sc(-c3ccc(Cl)cc3Cl)nn12)c1nc2ccccc2[nH]1`, the growth with EKVX NSCLC is -29.7% (active); in the test with SN12C renal, -36.7% (active); in the test with UO-31 renal it was -72.6% (active); in the test on TK-10 renal, -83.2% (active); with ACHN renal, -89.7% (active); with CAKI-1 renal, -54.2% (active). The growth was 10.9% in the test with CCRF-CEM leukemia and 1.48% (active) with MOLT-4 leukemia.
`O=C(/C=C/c1cc2ccccc2[nH]c1=O)c1ccc(Cl)cc1`: the growth in the test with EKVX NSCLC was 63.7%; with SN12C renal, 47.4%; in the test with UO-31 renal, 29.8%; with TK-10 renal, 48.5%; in the test with ACHN renal it was 51.6%; with CAKI-1 renal, 42.1%. In addition, the values for the growth with A498 renal and with MOLT-4 leukemia were 13.7% and 2.61% (active), respectively.
Regarding `ClC1=C(Cl)C(Cl)=C(Cl)C1=Cc1ccc(Cl)cc1`, the growth in the test with EKVX NSCLC was -22.6% (active); in the test with SN12C renal it was 47.2%; in the test with UO-31 renal, -56.9% (active); in the test on TK-10 renal, 8.54% (active); in the test on ACHN renal, 29%; with CAKI-1 renal, -63.5% (active). The growth with A498 renal is 27.2%; in the test on MOLT-4 leukemia, 0.492% (active); with SR leukemia, -14.1% (active).
As to `CN1COc2ccc3ccccc3c2C1`, the growth is 96.1% in the test on EKVX NSCLC; 87.5% with SN12C renal; 32.3% with UO-31 renal; 105% with TK-10 renal; 89% in the test on ACHN renal; 90.9% with CAKI-1 renal. Moreover, the figures for the growth with A498 renal and with MOLT-4 leukemia were 102% and 90.6%, respectively.
Consider `CN(CC(=O)Nc1nc2ccccc2[nH]1)S(=O)(=O)c1ccc(Cl)cc1`, for which the growth in the test on EKVX NSCLC is 95.4%; in the test on SN12C renal, 93.9%; in the test on UO-31 renal it was 28.8%; with TK-10 renal, 118%; in the test with ACHN renal it was 83.5%; in the test on CAKI-1 renal, 89.8%. For the same compound, the growth was 91.7% with A498 renal, 44.6% in the test with CCRF-CEM leukemia and 89.9% with SR leukemia.
`CCn1c2ccccc2c2ccc(C(C)=O)cc21`: the growth was 99.2% with EKVX NSCLC; 114% in the test with SN12C renal; 106% in the test with UO-31 renal; 105% in the test with TK-10 renal; 98.1% in the test with ACHN renal; 94.1% in the test on CAKI-1 renal. In addition, the growth in the test on A498 renal is 83.8%; in the test with MOLT-4 leukemia, 96.8%; in the test on SR leukemia it was 97.8%.
As to `COc1ccc(-n2nc3c(c2-c2ccc(OC)c(OC)c2)-c2oncc2CC3)cc1`, the growth was 92.6% in the test on EKVX NSCLC; 88.4% in the test on SN12C renal; 79.1% in the test on UO-31 renal; 103% in the test with TK-10 renal; 55.7% in the test on ACHN renal; 80.6% in the test on CAKI-1 renal. Moreover, the growth with CCRF-CEM leukemia is 50.4%; in the test with MOLT-4 leukemia it was 72.6%.
With `O=C(/C=C/c1cc2ccccc2[nH]c1=O)c1ccc(O)cc1`, the growth was 87.5% with EKVX NSCLC; 47.5% in the test with SN12C renal; 45.6% with UO-31 renal; 50.1% in the test on TK-10 renal; 66.2% with ACHN renal; 40.9% in the test on CAKI-1 renal. Also, the growth in the test on A498 renal was 56.2%; in the test with MOLT-4 leukemia, 30.9%; with SR leukemia, -0.193% (active).
Turning to `C=CCCCCCCCCC(=O)[O][Sn]([CH2]CCC)([CH2]CCC)[CH2]CCC`, the growth with EKVX NSCLC was -55.1% (active); with SN12C renal, -82% (active); in the test on UO-31 renal it was -88.7% (active); in the test with TK-10 renal, -92.2% (active); in the test on ACHN renal, -99.6% (active); in the test with CAKI-1 renal, -89.4% (active). Besides, the growth was -97.3% (active) in the test on A498 renal and 4.17% (active) in the test on MOLT-4 leukemia.
As for `Cn1cc(-c2nc(-c3c[nH]c4ncccc34)cs2)c2cccnc21`, the growth with EKVX NSCLC was 50.5%; in the test with SN12C renal, 84.4%; in the test with UO-31 renal, 52.9%; in the test with TK-10 renal it was 31%; with ACHN renal, 41.4%; with CAKI-1 renal it was 28.3%. In addition, the values for the growth in the test with CCRF-CEM leukemia and with MOLT-4 leukemia were 65.3% and 69.3%, respectively.
`CN(CCOc1ccc(CC2SC(=O)NC2=O)cc1)c1ccccn1` (stereo not given): the growth in the test with EKVX NSCLC was 101%; in the test on SN12C renal it was 88.2%; in the test with UO-31 renal, 72.1%; with TK-10 renal, 103%; in the test with ACHN renal, 84.9%; in the test on CAKI-1 renal, 96.3%. For the same compound, the figures for the growth in the test with CCRF-CEM leukemia and in the test on MOLT-4 leukemia were 108% and 119%, respectively.
As to `NC(=O)SCC(=O)Nc1ccccc1-c1ccccc1`, the growth in the test on EKVX NSCLC was 121%; with SN12C renal, 90.7%; in the test with UO-31 renal it was 64.9%; in the test on TK-10 renal, 106%; with ACHN renal it was 83%; with CAKI-1 renal it was 105%. In addition, the growth was 103% in the test with CCRF-CEM leukemia, 98% in the test on MOLT-4 leukemia and 122% in the test with SR leukemia.
`C/C(=N/N=C(N)N)c1ccc(N)cc1`: the growth in the test on EKVX NSCLC is 119%; in the test on SN12C renal, 95.9%; in the test with UO-31 renal it was 69.8%; with TK-10 renal, 104%; in the test with ACHN renal it was 102%; with CAKI-1 renal it was 38%. Besides, the growth was 124% in the test with CCRF-CEM leukemia, 109% with MOLT-4 leukemia and 49.3% in the test on SR leukemia.
For `COc1cc(/C=C/C(=O)Nc2cccnc2Nc2cc(OC)c(OC)c(OC)c2)cc(OC)c1OC`, the growth in the test on EKVX NSCLC is 92%; in the test with SN12C renal, 76.1%; in the test on UO-31 renal, 89.8%; in the test with TK-10 renal, 116%; with ACHN renal it was 96.5%; in the test with CAKI-1 renal, 82.3%. Moreover, the growth is 66.1% in the test on CCRF-CEM leukemia, 94.1% in the test on MOLT-4 leukemia and 92.5% in the test with SR leukemia.
Take `O=C1C[C@@H]2/C(=C(O)\C=C\c3ccccc3)C(=O)C=C[C@@H]2O1`: the growth in the test with EKVX NSCLC is 25.6%; in the test on SN12C renal, -21.8% (active); in the test with UO-31 renal, -85.9% (active); with TK-10 renal, 3.39% (active); with ACHN renal, -17.7% (active); in the test with CAKI-1 renal, -54% (active). The growth was 12.5% in the test with CCRF-CEM leukemia, 6.97% (active) with MOLT-4 leukemia and 10.2% in the test with SR leukemia.
Consider `CN(C)c1ccc2c(c1)/C(=N/O)c1ccccc1-2`, for which the growth is 67.7% in the test on EKVX NSCLC; 95.4% with SN12C renal; 64.5% in the test with UO-31 renal; 123% with TK-10 renal; 87.5% in the test with ACHN renal; 46.6% in the test on CAKI-1 renal. For the same compound, the growth in the test with CCRF-CEM leukemia is 83.8%; in the test with MOLT-4 leukemia, 81.2%; in the test on SR leukemia, 47.1%.
With `CO[C@H]1/C=C/O[C@@]2(C)Oc3c(C)c(O)c4c(O)c(c(/C=N/N5C(C)CN(Cc6ccccc6)CC5C)c(O)c4c3C2=O)NC(=O)/C(C)=C\C=C\[C@H](C)[C@H](O)[C@@H](C)[C@@H](O)[C@@H](C)[C@H](OC(C)=O)[C@@H]1C` (stereo not given in full), the growth was 64.7% with EKVX NSCLC; 87% in the test on SN12C renal; 34.1% in the test with UO-31 renal; 69.1% in the test with TK-10 renal; 70.1% with ACHN renal; 117% with CAKI-1 renal. In addition, the growth in the test on CCRF-CEM leukemia was 285%; with MOLT-4 leukemia it was 217%; in the test on SR leukemia, 212%.
